Inconclusive results are not listed. Values without a mark were called inactive. Calls of active or inactive are those of the source. Calls come from the whole dose curve; as a rule, active = well fitted cell-killing curve with a large enough effect; inconclusive = small, poorly fitted or top-dose-only effect, or effect the other way; inactive = no such curve, though single readings can be large or run the other way.
Assays:
[1] = Quantitative High-Throughput drug screen in 47 multiple myeloma cell lines against the NCATS MIPE library collection: MM1R_ATCC cell viability assay (AID 1918981); note: nearly all actives have a fitted effect of over 35% in size
How it was run: (§1)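 Myeloma cells (500/well) treated with MIPE 4.0 compounds for 48 h at 37 °C, 5% CO2. Viability read as ATP via CellTiter-Glo luminescence after 5 min at RT; DMSO-only wells = 100%, media-only = 0% viability.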

[2] = Quantitative High-Throughput drug screen in 47 multiple myeloma cell lines against the NCATS MIPE library collection: KMS28PE_JCRB cell viability assay (AID 1918983); note: nearly all actives have a fitted effect of over 35% in size
How it was run: as §1

[3] = Quantitative High-Throughput drug screen in 47 multiple myeloma cell lines against the NCATS MIPE library collection: KMS34_JCRB cell viability assay (AID 1918985); note: nearly all actives have a fitted effect of over 40% in size
How it was run: as §1

[4] = Quantitative High-Throughput drug screen in 47 multiple myeloma cell lines against the NCATS MIPE library collection: OPM1_PLB cell viability assay (AID 1918989); note: nearly all actives have a fitted effect of over 40% in size
How it was run: as §1

[5] = Quantitative High-Throughput drug screen in 47 multiple myeloma cell lines against the NCATS MIPE library collection: XG6_PLB cell viability assay (AID 1919865); note: nearly all actives have a fitted effect of over 40% in size
How it was run: as §1

[6] = Quantitative High-Throughput drug screen in 47 multiple myeloma cell lines against the NCATS MIPE library collection: VP6_DJ cell viability assay (AID 1919867); note: nearly all actives have a fitted effect of over 40% in size
How it was run: as §1

[7] = Quantitative High-Throughput drug screen in 47 multiple myeloma cell lines against the NCATS MIPE library collection: UTMC2_PLB cell viability assay (AID 1919868); details: CellTiter-Glo ATP luminescence, 48 h; viability (% of DMSO control): at 45.8 µM (top of the series); note: nearly all actives have a fitted effect of over 55% in size
How it was run: as §1

[8] = Quantitative High-Throughput drug screen in 47 multiple myeloma cell lines against the NCATS MIPE library collection: PE2_PLB cell viability assay (AID 1919869); note: nearly all actives have a fitted effect of over 35% in size
How it was run: as §1

[9] = Quantitative High-Throughput drug screen in 47 multiple myeloma cell lines against the NCATS MIPE library collection: PCM6_Riken cell viability assay (AID 1919870); note: nearly all actives have a fitted effect of over 30% in size
How it was run: as §1

[10] = Quantitative High-Throughput drug screen in 47 multiple myeloma cell lines against the NCATS MIPE library collection: OPM2_DSMZ cell viability assay (AID 1919872); note: nearly all actives have a fitted effect of over 30% in size
How it was run: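 qHTS of the MIPE 4.0 collection: 500 myeloma cells/well, 48 h drug exposure at 37C in 5% CO2, then CellTiter-Glo for 5 min at room temperature before luminescence reading.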

[11] = Quantitative High-Throughput drug screen in 47 multiple myeloma cell lines against the NCATS MIPE library collection: KMS11_JCRBsus cell viability assay (AID 1919873); note: nearly all actives have a fitted effect of over 50% in size
How it was run: as §1

[12] = Quantitative High-Throughput drug screen in 47 multiple myeloma cell lines against the NCATS MIPE library collection: KMS28BM_JCRB cell viability assay (AID 1919874); note: nearly all actives have a fitted effect of over 35% in size
How it was run: as §1

[13] = Quantitative High-Throughput drug screen in 47 multiple myeloma cell lines against the NCATS MIPE library collection: RPMI8226_ATCC cell viability assay (AID 1919871); note: nearly all actives have a fitted effect of over 30% in size
How it was run: as §1

[14] = Quantitative High-Throughput drug screen in 47 multiple myeloma cell lines against the NCATS MIPE library collection: OCIMY7_PLB cell viability assay (AID 1918987); details: OCI-MY7 myeloma viability, CellTiter-Glo ATP, 48 h; viability (% of DMSO): at 45.8 µM (top of the series); note: nearly all actives have a fitted effect of over 65% in size
How it was run: as §1

[15] = Quantitative High-Throughput drug screen in 47 multiple myeloma cell lines against the NCATS MIPE library collection: OCIMY5_PLB cell viability assay (AID 1918988); note: nearly all actives have a fitted effect of over 65% in size
How it was run: as §1

[16] = Quantitative High-Throughput drug screen in 47 multiple myeloma cell lines against the NCATS MIPE library collection: SKMM1_PLB cell viability assay (AID 1919863); details: SKMM1 myeloma viability, CellTiter-Glo ATP, 48 h; viability: stronger effect = lower value; note: nearly all actives have a fitted effect of over 35% in size
How it was run: as §1

[17] = Quantitative High-Throughput drug screen in 47 multiple myeloma cell lines against the NCATS MIPE library collection: U266_ATCC cell viability assay (AID 1919864); note: nearly all actives have a fitted effect of over 35% in size
How it was run: as §1

[18] = Quantitative High-Throughput drug screen in 47 multiple myeloma cell lines against the NCATS MIPE library collection: XG1_PLB cell viability assay (AID 1919866); note: nearly all actives have a fitted effect of over 35% in size
How it was run: as §1

[19] = Quantitative High-Throughput drug screen in 47 multiple myeloma cell lines against the NCATS MIPE library collection: L363_DSMZ cell viability assay (AID 1918984); details: L363 myeloma viability, CellTiter-Glo ATP luminescence, 48 h; viability (% of control): at 45.8 µM (top of the series); note: nearly all actives have a fitted effect of over 40% in size
How it was run: as §1
Potency is the fitted concentration of half-maximal effect.

CN1CCN2c3ncccc3Cc3ccccc3C2C1 (stereo unspecified)
Potency [1]: inactive | Potency [2]: inactive | Potency [3]: inactive | Potency [4]: inactive | Potency [5]: inactive | Potency [6]: inactive | Potency [7]: inactive | Potency [8]: inactive | Potency [9]: inactive | Potency [10]: inactive | Potency [11]: inactive | Potency [12]: inactive

CC1CCN(c2cc(N3CCN(C)CC3)ccc2NC(=O)c2cc(C#N)c[nH]2)CC1
Potency [1]: 20.9 µM (active) | Potency [2]: 23.5 µM (active) | Potency [3]: 20.9 µM (active) | Potency [4]: inactive | Potency [8]: inactive | Potency [9]: 7.43 µM (active) | Potency [13]: 18.7 µM (active) | Potency [11]: inactive

CCOC(=O)N1CCN([N+]([O-])=NOc2cc(ON=[N+]([O-])N3CCN(C(=O)OCC)CC3)c([N+](=O)[O-])cc2[N+](=O)[O-])CC1
Potency [1]: 2.09 µM (active) | Potency [2]: 5.9 µM (active) | Potency [14]: 2.96 µM (active) | Potency [15]: 2.35 µM (active) | Potency [4]: 5.9 µM (active) | Potency [16]: 4.69 µM (active) | Potency [17]: 7.43 µM (active) | Potency [5]: 4.69 µM (active) | Potency [18]: 4.18 µM (active) | Potency [6]: 6.62 µM (active) | Potency [7]: 8.33 µM (active) | Potency [8]: 2.96 µM (active) | Potency [9]: 6.62 µM (active) | Potency [13]: 9.35 µM (active) | Potency [10]: 18.7 µM (active) | Potency [11]: 5.9 µM (active) | Potency [12]: 7.43 µM (active)

CO[C@H]1O[C@@H]2O[C@@]3(C)CC[C@@H]4[C@@H](C)CC[C@@H]([C@H]1C)[C@@]24OO3
Potency [1]: 10.5 µM (active) | Potency [2]: 4.18 µM (active) | Potency [14]: 0.743 µM (active) | Potency [4]: 6.62 µM (active) | Potency [17]: inactive | Potency [5]: 2.64 µM (active) | Potency [18]: 2.96 µM (active) | Potency [9]: inactive | Potency [13]: 0.833 µM (active) | Potency [10]: inactive | Potency [11]: inactive

Oc1ccc(C=Cc2cc(O)cc(O)c2)cc1
Potency [1]: 16.6 µM (active) | Potency [2]: inactive | Potency [3]: 5.26 µM (active) | Potency [15]: 13.2 µM (active) | Potency [9]: inactive | Potency [13]: 18.7 µM (active) | Potency [10]: inactive | Potency [11]: 16.6 µM (active) | Potency [12]: inactive

CCn1c(-c2nonc2N)nc2cncc(CNC3CCNCC3)c21
Potency [1]: 16.6 µM (active) | Potency [2]: 18.7 µM (active) | Potency [15]: 18.7 µM (active) | Potency [17]: inactive | Potency [8]: 5.9 µM (active) | Potency [9]: 4.18 µM (active) | Potency [12]: 20.9 µM (active)

CCOc1ccccc1N=Nc1c(C)[nH]n(-c2nc(-c3ccccc3)cs2)c1=O
Potency [1]: 3.32 µM (active) | Potency [3]: inactive | Potency [15]: 1.18 µM (active) | Potency [4]: inactive | Potency [16]: 2.96 µM (active) | Potency [17]: 8.33 µM (active) | Potency [18]: 1.05 µM (active) | Potency [8]: inactive | Potency [13]: 2.35 µM (active) | Potency [10]: inactive

Cc1cc2c(cc1C1(c3ccc(C(=O)O)cn3)CC1)C(C)(C)CCC2(C)C
Potency [1]: 6.62 µM (active) | Potency [19]: inactive | Potency [18]: inactive | Potency [8]: 26.4 µM (active) | Potency [13]: 0.0118 µM (active) | Potency [11]: inactive

Cc1nn(Cc2ccccc2Cl)c(C)c1CN(C)CC(O)COc1ccc(Cl)cc1 (stereo unspecified)
Potency [1]: 20.9 µM (active) | Potency [2]: 4.69 µM (active) | Potency [15]: 10.5 µM (active) | Potency [16]: 3.32 µM (active) | Potency [17]: 18.7 µM (active) | Potency [18]: 20.9 µM (active) | Potency [6]: 20.9 µM (active) | Potency [7]: 20.9 µM (active) | Potency [9]: 18.7 µM (active) | Potency [10]: inactive | Potency [11]: 23.5 µM (active) | Potency [12]: 33.2 µM (active)

CC(NCCc1ccc(O)cc1)C(O)c1ccc(O)cc1 (stereo unspecified)
Potency [1]: 4.18 µM (active) | Potency [19]: inactive | Potency [3]: inactive | Potency [15]: 0.132 µM (active) | Potency [4]: inactive | viability [16]: 131% | Potency [17]: inactive | Potency [18]: inactive | Potency [8]: inactive | Potency [9]: inactive | Potency [13]: inactive | Potency [10]: inactive | Potency [11]: inactive | Potency [12]: inactive

CCC(=C(c1ccc(O)cc1)c1ccc(OCCNC)cc1)c1ccccc1
Potency [1]: 23.5 µM (active) | Potency [3]: 26.4 µM (active) | Potency [14]: 16.6 µM (active) | Potency [15]: 18.7 µM (active) | Potency [4]: 18.7 µM (active) | Potency [16]: 20.9 µM (active) | Potency [17]: 29.6 µM (active) | Potency [5]: 6.62 µM (active) | Potency [18]: 11.8 µM (active) | Potency [6]: 13.2 µM (active) | Potency [7]: 9.35 µM (active) | Potency [9]: 23.5 µM (active) | Potency [13]: 26.4 µM (active) | Potency [11]: 8.33 µM (active) | Potency [12]: 23.5 µM (active)

CN(C)CCOc1ccc(C(=C(CCCl)c2ccccc2)c2ccccc2)cc1
Potency [1]: 23.5 µM (active) | Potency [2]: 26.4 µM (active) | Potency [15]: 26.4 µM (active) | Potency [4]: 7.43 µM (active) | Potency [16]: 23.5 µM (active) | Potency [18]: 2.96 µM (active) | Potency [6]: inactive | Potency [7]: inactive | Potency [9]: 3.72 µM (active) | Potency [13]: 26.4 µM (active) | Potency [10]: inactive | Potency [11]: inactive

CCc1cccc(CC)c1NC(=O)N1Cc2[nH]nc(NC(=O)c3ccc(N4CCN(C)CC4)cc3)c2C1
Potency [1]: 14.8 µM (active) | Potency [2]: 14.8 µM (active) | Potency [15]: 1.66 µM (active) | Potency [4]: 0.833 µM (active) | Potency [5]: 8.33 µM (active) | Potency [18]: 0.935 µM (active) | Potency [6]: 5.9 µM (active) | Potency [7]: 0.743 µM (active) | Potency [8]: 20.9 µM (active) | Potency [13]: 18.7 µM (active) | Potency [11]: 1.05 µM (active)

COc1ccc2ccc(=O)oc2c1CC=C(C)C
Potency [1]: 13.2 µM (active) | Potency [19]: 10.5 µM (active) | Potency [3]: 13.2 µM (active) | Potency [15]: 8.33 µM (active) | Potency [17]: 13.2 µM (active) | Potency [8]: inactive | Potency [9]: inactive
